# From PubChem BioAssay AID686979 (National Center for Advancing Translational Sciences (NCATS), 2013)
# The campaign covered roughly 420,000 compounds. About 50,000 (12%) were called active. Another 26% or so got no clear call; they are omitted. Shown is part of a subset that was picked to be rich in actives. Values without a mark were called inactive. Calls come from the whole dose curve; as a rule, active = well fitted inhibition curve with a large enough effect; inconclusive = small, poorly fitted or top-dose-only effect; inactive = flat fitted curve, though single readings scatter.
# Assay: qHTS for Inhibitors of human tyrosyl-DNA phosphodiesterase 1 (TDP1): qHTS in cells in presence of CPT; note: nearly all actives have a fitted effect of over 55% in size
# Details: chicken DT40 Tdp1-/-;hTDP1 cells + 20 nM CPT, ATP luminescence, 48 h; series mostly up to 46.2 µM; activity change, negative = growth inhibition: at the top concentration
# Excerpt: Human tyrosyl-DNA phosphodiesterase 1 (TDP1) is a novel repair gene, and we propose to use it as a new target for anticancer drug development. TDP1 is not an essential protein, but under treatment with topoisomerase I poison (camptothecin: CPT), TDP1 works as a critical factor for cell survival. To directly identify novel TDP1 inhibitors active in a cellular environment, we have knocked-out the Tdp1 gene in chicken DT40 cells (Tdp1-/-) and generated a complemented counterpart cells that contains a stable transfection of the human TDP1 gene (Tdp1-/-;hTDP1 cells). For the primary screen, Tdp1-/-;hTDP1 cells will be exposed to small molecules in the presence or absence of CPT, and their growth kinetics will be evaluated after 48 hours by measuring ATP activity. […] The hit compounds will then be evaluated in the presence or absence of CPT using Tdp1-/- cells. […] In tertiary assays, biochemical gel-based assays will be used to assess whether the hit compounds specifically target TDP1. To this end, we have screened this cell line against the MLSMR in two primary screens. In one screen we add CPT and in the other we screen in the absence of CPT; this AID represents the screen where CPT was present. NIH Chemical Genomics Center [NCGC] NIH Molecular Libraries Probe Centers Network [MLPCN] MLPCN Grant: MH095538 Assay Submitter (PI): Yves Pommier, NCI
# DT40-hTDP1 cells with 20 nM Camptothecin (add 20 microL of 1 mM CPT stock in 1 L of cell culture medium) were dispensed at 400 cells/5microL/well in tissue culture treated 1536-well white wall/solid bottom assay plates (Greiner Bio-One North America, NC, U.S.A.) using a Multidrop Combi 8 channel dispenser (Thermo Fisher, Waltham, MA, USA). 23 nL compounds and controls were transferred using the pin tool (Kalypsys, San Diego, CA, USA) to the assay plates. The assay plates were then incubated at 37 masculineC for a minimum 48 hr. Three microL of Cell Titer Glo solution was added to the plates and incubated at RT in dark for 30 min. Luminescence was read using ViewLux (Perkin Elmer) with 1 sec exposure slow speed, high gain and 2x binning.
# % is set by controls: 0 for no effect and ±100 for the full control effect; potency is the fitted concentration of half-maximal effect.
SMILES,Potency,"activity change, negative = growth inhibition [%]"
CCC(c1nnnn1Cc1ccco1)N(CCc1ccccc1)Cc1cc2ccc(OC)cc2[nH]c1=O (stereo unspecified),23.1 µM (active),–
Cc1cc(C)cc(NC(=O)C2CCN(c3nc(C)cc(C)n3)CC2)c1,–,-9.07
CCCCNC(=O)c1nc(C2CCN(S(=O)(=O)c3ccc(F)c(F)c3)CC2)oc1-c1cccc(C(F)(F)F)c1,–,1.62
O=C(NNC(=O)c1cccc(S(=O)(=O)Nc2ccc(Cl)cc2)c1)c1ccc(=O)[nH]c1,–,-6.95
O=[N+]([O-])c1ccc(N2CCOCC2)cc1,–,-4.01
CCNC(=O)C1(C)CCN(Cc2ccc(C(=O)OCC)o2)C1 (stereo unspecified),–,-13.1
CCOC(=O)C1=C(CN2CCc3ccccc32)NC(=O)NC1c1cccc([N+](=O)[O-])c1 (stereo unspecified),14.1 µM (active),–
COc1ccc(CCNC(=O)COC(=O)Cc2cc(OC)c(OC)c(OC)c2)cc1,–,-2.97
Cc1ccc(S(=O)(=O)CCC(=O)OCC(=O)NCCc2ccc(S(N)(=O)=O)cc2)cc1,–,2.06
CCC(C)C(=O)Nc1cc([N+](=O)[O-])ccc1Cl (stereo unspecified),–,-3.83
CCOc1ccc(CCNC(=O)c2ccc3c(c2)sc2nc(-c4ccc(F)cc4)cn23)cc1OCC,7.31 µM (active),–
O=C(NNC1=NCCC1)c1cccc(S(=O)(=O)N2CCCCC2)c1,–,-3.42
CCCCN(C(=O)COc1ccc(NC(C)=O)cc1)C1CCS(=O)(=O)C1 (stereo unspecified),–,-15.7
Cc1ccc(-c2noc(CNC(=O)c3ccoc3C)n2)cc1,–,-25.3
COc1ccc(C2=NOC(COC(=O)c3ccc4ccccc4n3)C2)cc1 (stereo unspecified),–,-5.82
O=C(NCCCO)C(=O)Nc1c2c(nn1-c1ccc(F)cc1)CSC2,–,-6.22
CCN(c1ncnc2c1cnn2-c1ccc(C)cc1)C1CCCCC1,–,-0.498
Nc1ccn(C2CC(O)C(CO)O2)c(=O)n1 (stereo unspecified),–,-0.714
CC1CN(C(=O)COC(=O)c2cccc(NS(=O)(=O)c3ccccc3)c2)CC(C)O1 (stereo unspecified),–,-2.2
COc1ccc(CN2C(=O)C(C)S/C2=N/N=C/c2ccco2)cc1 (stereo unspecified),–,-9.51
COc1ccc(C)cc1NC(=O)CCCN1C(=O)NC(C)(C)C1=O,–,-10.6
COc1ccc(Br)cc1C1CC(=O)Nc2c1c(C)nn2-c1nc(C)cc(C)n1 (stereo unspecified),16.4 µM (active),–

SMILES,Potency,"activity change, negative = growth inhibition [%]"
CCc1cccc(CC)c1NC(=O)Cn1c(=O)c(-c2cc(C)ccc2NC(C)=O)nc2ccccc21,–,0.437
COc1ccc(C(=O)O/N=C(\N)c2ccccn2)cc1[N+](=O)[O-],–,-27.8
CCc1nc2ccc(C(=O)NCc3ccc(OC)cc3)cn2c1N(CC)Cc1cccc(Br)c1,23.1 µM (active),–
CCN1CCN(C(=O)N(Cc2ccc(Cl)cc2)S(=O)(=O)c2ccc(C)cc2)CC1,–,-26
O=C(Nc1ccc(Cl)cc1)Nc1ccc(C(=O)N2CCOCC2)cc1,–,-16.9
COCCNC(=O)CCCn1c(=O)c2ccccc2n(Cc2cccc([N+](=O)[O-])c2)c1=O,–,4.94
Cn1c(=O)cc(OCC(=O)N2CCN(c3ccccc3)CC2)c2ccccc21,–,-1.4
CCOC(=O)c1cnc2[nH]c3ccccc3n2c1=O,–,5.8
Cc1ccc2nc(-c3cccc(Br)c3)cc(C(=O)Nn3cnnc3)c2c1,–,4.04
CCOC(=O)c1cnc(SCC(=O)NCc2ccco2)nc1N,–,-2.75
CCOc1ccccc1C1CC(c2ccc(Cl)cc2)Nc2nc(N)nn21 (stereo unspecified),18.4 µM (active),–
CCCCn1c(N)c(N(CC)C(=O)c2ccc(N(C)S(=O)(=O)c3ccc(C)cc3)cc2)c(=O)[nH]c1=O,inactive,–
COC(=O)c1ccc(C2CC(=O)Nc3cc(OC)c(OC)cc32)cc1 (stereo unspecified),–,-2.88
O=C(C[C@H]1CC[C@@H](NC(=O)c2ccncc2)[C@@H](CO)O1)NCC1CC1,–,17.7
Cc1cccc2cc(CN(C(=O)c3cccs3)c3ccccc3)c(=O)[nH]c12,–,-19.4
O=C(c1ccc2c(c1)N(Cc1ccccc1)C(=O)c1ccccc1S2(=O)=O)N1CCCC1,11.6 µM (active),–
Cc1ccc(OCC(=O)OCc2cc(=O)n3nc(C4CC4)sc3n2)cc1,–,-14.9
CCOC(=O)N1CCN(C(=O)CNC(=O)Cc2ccc(Cl)cc2)CC1,–,-8.62
Cc1occc(=O)c1OCc1ccc(F)cc1,–,13.4
CCc1ccccc1NC(=O)/C(=C/c1ccccc1)c1ccccc1,20.6 µM (active),–
CC1CCCN(c2cc3c(cc2F)c(=O)c(S(=O)(=O)c2cccc(Cl)c2)cn3Cc2ccccc2)C1 (stereo unspecified),–,0.498
O=C(c1cc(=O)c2ccccc2o1)N1CCN(c2ccccc2)CC1,–,0.696

SMILES,Potency,"activity change, negative = growth inhibition [%]"
Cc1cc(C)nc(SCC(=O)N(C)C)n1,–,0.938
CCOC(=O)[C@]12CCC=C1N(Cc1ccccc1)C(=O)[C@H](CC(=O)N1CCCC1)C2,–,-15.5
CC12CCC(C(=O)N3CCN(c4ncccn4)CC3)(c3nc4ccccc4nc31)C2(C)C (stereo unspecified),–,-11.1
COc1ccc(C2C(C(C)=O)=C(O)C(=O)N2CCc2c[nH]c3ccccc23)cc1 (stereo unspecified),–,-10.4
COc1ccc(NC(=O)c2ccc3nc(CCc4ccccc4)oc3c2)c(OC)c1,–,-26.7
O=C1NC(c2ccc(-c3ccccc3[N+](=O)[O-])o2)C(C(=O)c2ccc(Cl)cc2)C(O)(C(F)(F)F)N1 (stereo unspecified),18.4 µM (active),–
COc1ccc(Nc2nc(N)nc(CSC(=S)N3CCC(C)CC3)n2)cc1,–,-19.7
COc1ccc(C(CNC(=O)CSc2ccccc2)N2CCOCC2)cc1 (stereo unspecified),–,-14.8
COc1cc(N2C(=O)c3ccccc3C2=O)c(Cl)cc1C(=O)OCC(=O)N1CCOCC1,–,3.81
c1ccc(-c2cn3cccnc3n2)cc1,–,-0.0131
Cc1ccc(-c2noc(CC(c3ccccc3)c3ccccc3)n2)cc1,–,-27.7
O=C(NN1C(=O)C2C(C1=O)C1C=CC2C12CC2)c1ccccc1Cl (stereo unspecified),–,-7.88
O=C(NCc1ccc2c(c1)CCN2C(=O)c1ccccc1)Nc1cc(F)ccc1F,16.4 µM (active),–
COc1ccc(C)cc1NC(=O)CSc1nnc2ccc(-c3ccccn3)nn12,–,-26.6
COc1ccccc1CCC(=O)NNC(=O)c1ccncc1,–,15.3
COc1ccc(-c2nc3c(c(SCC(=O)Nc4ccc(C(=O)O)cc4)n2)Cc2ccccc2O3)cc1,–,-18.6
O=C(Nc1cccc(Cl)c1)Nc1ccccc1NS(=O)(=O)c1cccs1,–,-15.7
CC1CCN(C(=O)CCc2nnc3ccc(NCc4ccco4)nn23)CC1,–,-29.9
COc1cccc(-n2cc3c(c2-c2ccccc2)c(=O)n(C)c(=O)n3C)c1,23.1 µM (active),–
CCOC(=O)CCCN1CC(O)=C(c2nc3ccccc3s2)C1=N,–,-18.1
O=C(Nc1ccccn1)C1CCN(S(=O)(=O)c2ccc3c(c2)OCCO3)CC1,inactive,–
Cn1c(N2CCOCC2)c(C=O)c2ccccc21,–,-11.8
